PLK1 PBD inh = inhibitors of human PLK1 polo-box domain binding; P53350; AID 720504; 360,000 tested, 2.8% active; Potency, µM, usual class: inhibitors; Plk1 PBD binding of FITC phosphopeptide, fluorescence polarization; also: series mostly up to about 57 µM; nearly all actives have a fitted effect of over 65% in size
GCN5L2 inh = blocks human GCN5L2 histone acetyltransferase; Q92830; AID 504327; Potency, µM (top dose mostly 58.9 µM), usual class: inhibitors; GCN5L2 HAT assay, ThioGlo1 CoA-SH fluorescence; 390,000 tested, 0.21% active
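Preincubate 20nM GCN5L2 with compound 15 min, RT → add 50uM ThioGlo1 + 75uM H3(1-25) + 70uM acetyl-CoA → read fluorescence 0 and 20 min. Primary qHTS; fluorescent artifacts likely.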
VDR inh = inhibitors of human vitamin D receptor; VDR-SRC2-3 peptide fluorescence polarization, 2 h; Potency, µM, actives largely listed as inhibitors; 400,000 tested, 0.93% active; AID 504847
Target sequence (P11473 whole entry, looked up): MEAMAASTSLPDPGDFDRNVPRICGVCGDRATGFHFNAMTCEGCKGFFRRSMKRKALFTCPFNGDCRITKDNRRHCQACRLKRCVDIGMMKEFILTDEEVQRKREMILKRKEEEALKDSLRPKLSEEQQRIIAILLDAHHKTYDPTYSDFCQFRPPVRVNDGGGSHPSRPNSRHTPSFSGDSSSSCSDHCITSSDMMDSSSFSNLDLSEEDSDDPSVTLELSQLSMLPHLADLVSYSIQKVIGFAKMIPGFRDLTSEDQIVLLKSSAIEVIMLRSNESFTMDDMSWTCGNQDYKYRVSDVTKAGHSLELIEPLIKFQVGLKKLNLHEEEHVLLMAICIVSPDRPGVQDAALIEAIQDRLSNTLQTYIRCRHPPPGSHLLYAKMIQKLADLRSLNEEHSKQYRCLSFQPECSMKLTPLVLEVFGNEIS
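VDR–SRC2-3 interaction, FP format. Cmpds 23 nl via pintool, brief spin, 2 h ambient incubation.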
TDP1 inh = inhibitors of human tyrosyl-DNA phosphodiesterase TDP1; 350,000 tested, 0.28% active; recombinant TDP1, AlphaScreen DNA substrate cleavage; Q9NUW8; AID 485290; Potency, µM (doses to about 130 µM), usual class: inhibitors; also: nearly all actives have a fitted effect of over 40% in size
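Recombinant human Tdp1 (E. coli-expressed, 1 nM final) preincubated with compounds 15 min at room temperature, then 5'-biotin/3'-phosphotyrosine-FITC DNA substrate (15 nM final) added for 5 min. AlphaScreen beads (10 ug/ml final) added 10 min; cleavage lowers signal.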
TDP1 cell noCPT = qHTS for Inhibitors of human tyrosyl-DNA phosphodiesterase 1 (TDP1): qHTS in cells in absence of CPT; DT40 Tdp1-/- hTDP1 cells, no CPT, ATP luminescence, 48 h; Potency, µM (highest dose often 46.2 µM), hits mostly inhibitors; 420,000 tested, 15% active; AID 686978, 2013; also: nearly all actives have a fitted effect of over 55% in size
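Chicken DT40 Tdp1-/- cells stably complemented with human TDP1 were seeded at 400 cells/well with DMSO in place of 20 nM camptothecin. After compound pinning, cells grew at least 48 hr at 37 °C; viability read by CellTiter-Glo luminescence.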
DT40 TDP1 CPT = growth inhibition of DT40 Tdp1-/-;hTDP1 cells with camptothecin (screen for TDP1 inhibitors). AID 686979. Potency, µM (doses to about 46.2 µM), usual class: inhibitors. 420,000 tested, 12% active. chicken DT40 Tdp1-/-;hTDP1 cells + 20 nM CPT, ATP luminescence, 48 h; also: nearly all actives have a fitted effect of over 55% in size
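Chicken DT40 Tdp1-/- cells complemented with human TDP1, 400 cells/well, exposed to compounds plus 20 nM camptothecin for at least 48 h at 37 C; viability read as ATP content by CellTiter-Glo luminescence.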
Each line names hits and unclear results; the compound was inactive in the other large screens. A selection: hits, their analogues and other compounds. The true share with any hit is near 18%. Calls follow the shape of the dose curve; as a rule, active = well fitted curve in the direction sought with a large enough effect; inconclusive = small, poorly fitted or top-dose-only effect, or another doubt; inactive = no such curve, though single readings can be large; an effect the other way counts as inactive or inconclusive.

COc1ccccc1C1CC(=O)N(c2cccc(C(F)(F)F)c2)C2=C1C(=O)OC2 (stereo not given)	TDP1 cell noCPT inconclusive, DT40 TDP1 CPT 8.2µM (no result: PLK1 PBD inh)
COc1cc(-c2noc(-c3ccc(N(C)C)c([N+](=O)[O-])c3)n2)cc(OC)c1OC	TDP1 cell noCPT 26µM, DT40 TDP1 CPT 21µM (no result: PLK1 PBD inh)
O=C1CCN(Cc2ccccc2)S(=O)(=O)c2ccccc21	VDR inh inconclusive, TDP1 cell noCPT inconclusive, DT40 TDP1 CPT 29µM
COc1ccc(CCNC2CC(=O)N(CCc3ccc(OC)c(OC)c3)C2=O)cc1OC (stereo not given)	none
CN(Cc1ccccc1)C(=O)Nc1c(Cl)cccc1Cl	none (no result: GCN5L2 inh, VDR inh, TDP1 inh)
FC(F)(F)c1nc(=S)c2ccccc2[nH]1	PLK1 PBD inh 21µM, GCN5L2 inh inconclusive, VDR inh inconclusive
CC(C)CCNC(=O)CCn1c(=S)oc2ccccc21	none
O=C(NCc1ccccn1)c1cnn(-c2nccc(-c3cccs3)n2)c1C1CC1	none (no result: PLK1 PBD inh, GCN5L2 inh, VDR inh, TDP1 inh)
COc1ccc(OC)c(NC(=O)c2cccc(NC(=O)c3ccccc3C(=O)O)c2)c1	none (no result: TDP1 inh)
CC(=O)NNC(=O)c1cc2c3ccccc3n(C)c2s1	none
COc1cc(C(=O)NCCc2ccc(F)cc2)c([N+](=O)[O-])cc1OC	PLK1 PBD inh 13µM, TDP1 cell noCPT inconclusive, DT40 TDP1 CPT inconclusive
O=C(c1ccccc1)N1CCN(C(=O)c2nn3c(C(F)(F)F)cc(-c4ccccc4)nc3c2Br)CC1	TDP1 cell noCPT 18µM, DT40 TDP1 CPT inconclusive
COC(=O)[C@@]1(Cc2ccc(OC)cc2)[C@H]2c3cc(C(=O)N4CCCC4)n(Cc4ccccc4)c3C[C@H]2CN1C(=O)c1ccccc1	TDP1 cell noCPT 16.4µM, DT40 TDP1 CPT inconclusive (no result: GCN5L2 inh, VDR inh, TDP1 inh)
Cc1cccc(N(Cc2cc3ccccc3[nH]c2=O)C(=O)c2cccc(Cl)c2)c1	TDP1 cell noCPT 16µM, DT40 TDP1 CPT 23µM (no result: PLK1 PBD inh)
O=C(Nc1cccc2c1CCCC2)c1ccc(Cl)c([N+](=O)[O-])c1	TDP1 cell noCPT 16µM, DT40 TDP1 CPT inconclusive
Cc1ccc2c(c1)N(C(=O)N1CCC(C(=O)NCc3ccccc3F)CC1)CC(C)O2 (stereo not given)	TDP1 cell noCPT 18µM, DT40 TDP1 CPT inconclusive (no result: PLK1 PBD inh)
CCOc1cc(C(=O)Nc2ccc3c4c(cccc24)C(=O)N3CC)cc(OCC)c1OCC	TDP1 cell noCPT 23µM, DT40 TDP1 CPT inconclusive
CC1(C)Cc2cccc(OCC(=O)NCc3cccs3)c2O1	none
CC(C)N1CCC(N2CCN(CC#Cc3ccccc3)CC2CCO)CC1 (stereo not given)	TDP1 cell noCPT inconclusive (no result: TDP1 inh)
CCOc1ccc(C2C(=O)N(C3CCCCCC3)CC(=O)N2CCc2ccc(OC)c(OC)c2)cc1OC (stereo not given)	TDP1 cell noCPT inconclusive, DT40 TDP1 CPT inconclusive (no result: PLK1 PBD inh)
COc1ccc(C)cc1-n1nnnc1SCC(=O)NC1CCS(=O)(=O)C1 (stereo not given)	none
COc1ccc(-c2cc(C(C)=O)c(C)n2CCC(=O)Nc2ccc(C)c(Cl)c2)cc1	TDP1 cell noCPT 18µM, DT40 TDP1 CPT 15µM (no result: PLK1 PBD inh)
Cc1cc(C)c2c(=O)cc(C(=O)Nc3ccccc3C(F)(F)F)oc2c1	none (no result: PLK1 PBD inh)
CCN1CCCC1CN(Cc1cc2ccc(C)cc2[nH]c1=O)C(=S)Nc1ccc(OC)cc1OC (stereo not given)	TDP1 cell noCPT inconclusive, DT40 TDP1 CPT inconclusive
CCOc1ccc(CCN2C(=O)C(=O)N([C@@H](Cc3ccccc3)CN3CCC[C@H]3CN3C(=O)C(=O)NC[C@@H]3Cc3ccccc3)C[C@@H]2CC(C)C)cc1	TDP1 cell noCPT 18.4µM, DT40 TDP1 CPT inconclusive (no result: GCN5L2 inh, VDR inh, TDP1 inh)
COc1ccccc1CNC(=O)c1ccccc1NC(=O)C1=C(C)OCCS1	TDP1 cell noCPT inconclusive, DT40 TDP1 CPT 21µM
CSc1ncnc2c1cnn2-c1ccc(C)cc1C	TDP1 cell noCPT inconclusive

Bioassay records as filed in PubChem.
